# ERb SRC1 inh: blocks coactivator binding to human estrogen receptor beta; Q92731; TR-FRET ER-beta LBD / SRC1-Cy5 peptide binding; receptor agonist-loaded with 1 µM estradiol; inhibition, % at 25.6 µM; 1.3% of 86,000 active; AID 633;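 active = compounds whose percent inhibition of the receptor-coactivator binding signal exceeds about 50% in the single-dose screen, limit read from the data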;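 note: 0% = receptor plus peptide wells without compound and 100% = peptide-only wells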
# Target sequence (Q92731 whole entry, looked up, the tested form may be a part): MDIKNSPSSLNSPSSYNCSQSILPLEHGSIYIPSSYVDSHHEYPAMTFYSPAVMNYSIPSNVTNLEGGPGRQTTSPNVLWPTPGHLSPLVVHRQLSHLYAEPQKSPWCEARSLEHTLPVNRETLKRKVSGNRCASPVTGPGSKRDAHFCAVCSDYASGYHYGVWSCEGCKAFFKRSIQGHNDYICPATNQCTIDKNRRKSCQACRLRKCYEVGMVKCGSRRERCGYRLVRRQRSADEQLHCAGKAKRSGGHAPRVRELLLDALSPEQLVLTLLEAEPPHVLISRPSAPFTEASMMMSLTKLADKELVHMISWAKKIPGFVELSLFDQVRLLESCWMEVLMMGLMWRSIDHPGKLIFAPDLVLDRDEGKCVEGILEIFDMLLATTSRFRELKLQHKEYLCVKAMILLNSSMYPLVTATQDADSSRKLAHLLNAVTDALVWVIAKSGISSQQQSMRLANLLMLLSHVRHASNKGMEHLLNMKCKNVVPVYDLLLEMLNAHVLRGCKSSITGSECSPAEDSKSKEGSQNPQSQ
# Smad3 FoxH1 inh: inhibitors of human Smad3 transcription factor binding. P84022. TR-FRET Smad3/Dy647-FoxH1 peptide binding, europium anti-His. inhibition, % at 25 µM. 0.29% of 88,000 active. AID 630;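 active = compounds that reduce the energy-transfer binding signal between the protein and its labelled peptide by more than half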;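 note: 0% = Smad3 plus labelled peptide maximal FRET and 100% = peptide-only background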
# ERa coact pot: ER-alpha (human) coactivator binding potentiation; P03372; TR-FRET ERalpha-LBD/SRC-Cy5 coactivator binding, 2 h; 100 = basal binding, no effect; coactivator binding (% of control), % at 25.6 µM; 1.3% of 86,000 active; AID 639; in the data active = activity above about 200%;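 note: binding measured in presence of low estradiol as agonist stimulus; 0% = peptide alone without receptor and 100% = receptor with peptide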
# ERa coact inh: ER-alpha (human) coactivator binding inhibition; inhibition, % at 25.6 µM; 1.7% of 86,000 active; AID 629; P03372; TR-FRET ER-alpha LBD / SRC-1 peptide, estradiol-bound; in the data active = inhibition above about 50%;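 note: 0% = receptor plus peptide control and 100% = peptide only without receptor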
# Calb biofilm kill: kills Candida albicans biofilms; C. albicans biofilm + clotrimazole, Alamar Blue; inhibition, % at 6 µM; 0.14% of 85,000 active;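 active = inhibition above 20%; inactive = inhibition below 20%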;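 note: preformed 24 hr biofilms exposed to compound for 48 hr; 0% = biofilm without compound and 100% = blank killed by clotrimazole plus chlorhexidine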
# * = called active by the depositor; i = inactive; / = no result given; + = active, no number; [ ] = another dose, or the depositor's remark. Only some compounds are listed: those with a hit (about 3.6% of all), similar ones and a draw of the others.
SMILES,ERb SRC1 inh,Smad3 FoxH1 inh,ERa coact pot,ERa coact inh,Calb biofilm kill
COc1ccc(-n2nnnc2SCC(=O)c2ccc3c(c2)OCCO3)c(OC)c1,5.1,-0.5,171.2,13.0,7.6
CCOc1ccc2cc(C#N)c(SCC(=O)NC(C)CC)nc2c1 (centres undefined),45.4,12.3,337.1*[fluorescence artefact?],40.7,6.8
Cc1cc(=O)oc2cc(OCC3CC(c4ccc(Cl)cc4)=NO3)ccc12 (centres undefined),-6.5,-6.9,93.8,-6.5,-2.3
Cc1ccccc1OCCN1C(=O)NC2(CCc3ccccc32)C1=O (centres undefined),3.5,-6.4,115.2,3.1,6.4
Nc1c(C(=O)NC2CCCCC2)c2nc3ccccc3nc2n1/N=C/c1ccco1,22.4,0.0,86.2,0.4,5.0
Cn1c(=O)c2c(ncn2CCCNC2=CC(C)(C)CC(=O)C2)n(C)c1=O,52.2*,5.6,49.4,37.3,5.7
c1cnc2c(c1)ccc1cccnc12,/,9.8,/,/,/
Cc1cccc(OCc2nnc(SCC(=O)Nc3ccc(C)c(C)c3)o2)c1,3.5,-9.3,230.3*,-19.3,6.4
Cc1cc(-c2ccc(N3C(=O)CCC3=O)c(C)c2)ccc1N1C(=O)CCC1=O,62.6*,0.6,106.5,-7.2,6.8
CN1[C@@H]2CC[C@H]1CC(OC(c1ccccc1)c1ccccc1)C2 (some centres undefined),/,4.7,/,/,/
Cc1ccc(NC(=O)COC(=O)c2ccn(C)n2)cc1,-4.6,3.1,104.1,1.8,4.7
Cn1c(C(=O)Nc2ccc3c(c2)OCO3)cc2c(=O)n(C)c3ccccc3c21,59.5*,6.8,66.2,76.8*,3.6
O=C(Cn1nnc(-c2ccccc2F)n1)Nc1ccc(S(=O)(=O)NC2CCCC2)cc1,9.4,0.4,87.3,33.4,-6.8
CCc1ccc2[nH]c(=O)c(C3C(C#N)=C(N)Oc4c3ccc3cccnc43)cc2c1 (centres undefined),50.5*,1.4,76.1,79.6*,9.6
c1coc(-c2nnc3sc(Cc4cccs4)nn23)c1,67.1*,12.2,49.3,86.5*[fluorescence artefact?],7.0
COc1ccc(-c2csc(NC(=O)c3cc(C)on3)c2C#N)cc1OC,-5.2,1.0,263.9*,-0.9,4.2
COc1ccc2nc3sc(C(=O)NCc4cccs4)c(N)c3cc2c1,19.2,10.3,90.3,54.1*[fluorescence artefact?],8.3
CCOc1ccccc1NC(=O)CSc1nnc(-c2ccccc2Cl)n1Cc1ccco1,-5.4,-9.1,127.2,-3.3,5.8
COc1ccc2cc(CN(CC3COCCO3)S(=O)(=O)c3ccc(Cl)cc3)c(=O)[nH]c2c1 (centres undefined),10.6,-211.5,234.2*[fluorescence artefact?],28.6,7.0
O=C1OC(Nc2ccc3c(c2)OCO3)c2ccccc21 (centres undefined),52.0*,5.2,73.9,34.9,8.6
O=S1(=O)N[C@H]2CC[C@H]3NS(=O)(=O)N[C@H]4CC[C@@H](N1)N4S(=O)(=O)N23,/,24.0,/,/,/
Cc1cc(C)c(NC(=O)Cn2cc3c(n2)CCCC3)c(C)c1,-9.7,-2.5,115.2,98.9*[fluorescence artefact?],4.1
CSc1nnc(Cn2c(=O)sc3ccccc32)n1-c1cccc(Cl)c1,1.4,-11.3,100.8,-2.6,7.6
Cn1c(CC(=O)Nc2ccc(Cl)c(Cl)c2)nnc1SCC(=O)N1CCN(c2ccccc2)CC1,38.9,-2.6,70.2,72.1*[fluorescence artefact?],7.5
Cc1ccc(NC(=O)CSC2=C(C#N)C(c3ccco3)C3=C(CCCC3=O)N2)cc1 (centres undefined),2.1,-13.3,95.6,-2.2,-3.7
SMILES,ERb SRC1 inh,Smad3 FoxH1 inh,ERa coact pot,ERa coact inh,Calb biofilm kill
CCOC(=O)C1=C(c2ccccc2)NC(SCC(=O)NC2CCCCC2)=C(C#N)C1c1ccco1 (centres undefined),13.1,3.2,364.2*[fluorescence artefact?],12.7,1.2
CCOC(=O)N1CCC(NC(=O)Cn2ncn3c(cc4sc(CC)cc43)c2=O)CC1,57.5*[fluorescence artefact?],-105.5,111.9,43.6,-3.3
CCOC(=O)Cc1cc(=O)n2[nH]c(-c3ccc(C)cc3)cc2n1,56.3*,-2.3,81.9,72.5*,7.2
CCOc1ccccc1-c1nc(-c2cc3ccccc3nc2OC)no1,66.6*,4.3,164.9,9.8,-10.1
COc1ccc(C(=O)N/N=C2\C(=O)c3c(C)cc(C)cc3CC2(C)C)cc1,/,-13.7,/,/,/
CCOc1cccc(-c2nn3c(-c4cc(C)[nH]n4)nnc3s2)c1,-4.0,0.8,89.8,9.6,-2.6
C=CCNC(=O)CC(C)C(CCCCC)C(=O)O (centres undefined),-4.2,10.6,154.9,3.3,0.2
COc1ccc(-c2nc(C)c(C(C)=O)n2O)cc1OC,-3.5,-4.7,94.6,-5.1,2.0
CCOC(=O)N1CCN(C(=O)c2ccc3c(=O)n(CCc4ccccc4)c(=S)[nH]c3c2)CC1,-9.0,10.0,141.1,-1.6,2.0
COc1ccc2c(c1)c(=O)oc1cc3oc(C)c(C)c3cc12,56.6*,-12.9,72.2,67.0*,6.8
COc1ccccc1-c1noc(CCC(=O)Nc2ccccc2Cl)n1,-7.6,12.4,78.4,-24.7,1.1
O=C(Cn1nc(Cl)nc1Cl)c1cc2ccccc2oc1=O,36.7,6.2,81.1,54.6*[fluorescence artefact?],1.1
O=C1c2ccccc2C(=O)c2c(Nc3ccc4c5c(cccc35)C(=O)c3ccccc3-4)cccc21,/,83.1*,/,/,/
COCCCNC(CC(=O)Nc1ccccc1C(=O)OC)C(=O)O (centres undefined),-9.2,6.8,117.7,-5.5,6.7
C(=N\Nc1nnc2c(n1)[nH]c1ccccc12)/c1cccnc1,/,18.0,/,/,/
O=C(CSc1nnc(-c2cccs2)n1-c1ccccc1)N1CCc2ccccc21,-1.3,i,924.6*[fluorescence artefact?],12.0,5.7
CCn1cc(C(=O)N=c2sc3ccccc3n2C)c(=O)c2ccc(C)nc21,7.0,-1.8,250.5*,24.9,9.0
O=C(Cn1nnc(-c2ccc(N3CCOCC3)cc2)n1)OC1CCCCC1,-2.7,-12.0,208.5*,2.1,/
C/C(=N\NC1=NCCN1)c1cn(C2=NCCN2)nc1C,/,93.2*,/,/,/
COc1nc(C)ccc1-c1noc(-c2ccco2)n1,21.7,-0.2,111.0,-23.6,-1.0
CC(Oc1cc(-c2ccccc2)cc2ccccc12)C(=O)N1CCOCC1 (centres undefined),-13.4,7.8,89.9,-12.0,6.0
Cc1c(C)n(C(=O)CSc2nc3ccccc3[nH]2)c2ccccc12,21.1,-0.4,16.7,55.3*[fluorescence artefact?],1.1
O=C1CC(c2ccco2)CC(O)=C1C=Nc1cc(Cl)ccc1O (centres undefined),48.2,-18.0,129.9,52.1*,5.1
CCOC(=O)c1c(C)oc2ccc(NS(=O)(=O)c3cccs3)cc12,6.5,0.2,90.6,7.3,-5.1
Cc1ccc(S(=O)(=O)Cc2ccc(C(=O)N3CCc4ccccc4C3)o2)cc1,76.4*,4.6,49.9,78.5*[fluorescence artefact?],7.6
CCC(=O)Oc1c(-c2ccccc2)c2nc3ccccc3nc2c2ccccc12,46.7,36.1,221.3*[fluorescence artefact?],39.2,0.8

# Bioassay records deposited in PubChem BioAssay by several laboratories.
